# Test results published in ChEMBL document CHEMBL4513146, “CO-ADD screening of Karazin Kharkiv National University (Ukraine) compounds”.
# Results with a measured potency or affinity are listed apart.
# Tests used:
# Staphylococcus aureus = settings: Concentration 32 ug.mL-1;; ASSAY_TEST Inhibition of Bacterial Growth; detection method Absorption (OD600); MEDIA CAMHB; plate type 384well; NBS; CORNING #3640; time 18 hr
# Escherichia coli = settings: Concentration 32 ug.mL-1;; ASSAY_TEST Inhibition of Bacterial Growth; detection method Absorption (OD600); MEDIA CAMHB; plate type 384well; NBS; CORNING #3640; time 18 hr
SMILES,Inhibition (Staphylococcus aureus) [%],Inhibition (Escherichia coli) [%]
COc1ccc(C(C)NC(=O)CCc2nnc3ccc(-c4ccc(C)c(C)c4)nn23)cc1OC (centres undefined),7.27,-3.17
Cc1oc(-c2cccc(Cl)c2)nc1CSc1nc2ccccc2n2c(C)nnc12,0.94,1.96
COc1ccc(Cl)cc1NC(=O)Cn1nc2c3cc(-c4ccc(C)c(C)c4)nn3ccn2c1=O,-18.41,-23.9
Cc1cccc(NC(=O)c2ccc3nn(CC(=O)N4CCc5ccccc5C4)c(=O)n3c2)c1,-5.11,-8.84
Cc1ccc(-c2cc3c4nn(CC(=O)Nc5cc(Cl)ccc5C)c(=O)n4ccn3n2)cc1C,2.42,-7.74
Cc1ccc(C)c(NC(=O)Cn2nc3c4cc(-c5ccc(C)c(C)c5)nn4ccn3c2=O)c1,4.52,-6.72
Cc1cccc(Oc2nccn3c(=O)n(CC(=O)N4CCN(c5ccccc5F)CC4)nc23)c1C,-3.04,-9.87
CC(C)(C)NC(=O)Cn1nc2n(Cc3cccs3)c(=O)c3sccc3n2c1=O,-26.19,-5.05
COC(=O)c1ccc(CN(c2ccc(F)cc2)S(=O)(=O)c2cccn3c(C)nnc23)o1,11.5,-1.28
CCc1ccccc1Sc1nccn2c(=O)n(CC(=O)Nc3cccc(Br)c3)nc12,8.83,2.3
O=C(CSc1nc2ccccc2n2cnnc12)Nc1ccc2c(c1)OCCO2,6.86,5.63
CC(C)c1nnc2c(SCC(=O)Nc3cccc(Cl)c3)nc3ccccc3n12,8.54,0
Cc1ccc(-c2cc3c4nn(CC(=O)Nc5ccc(Br)cc5)c(=O)n4ccn3n2)cc1C,0.82,-8.3
COc1cc(OC)c(NC(=O)Cn2nc3c(SC4CCCCC4)nccn3c2=O)cc1Cl,7.52,-4.1
CC(C)CCNC(=O)Cn1nc2n(Cc3ccco3)c(=O)c3sccc3n2c1=O,8.27,0.93
Cc1ccccc1Oc1nccn2c(=O)n(CC(=O)Nc3cc(Cl)ccc3Cl)nc12,0.32,-4.76

SMILES,Inhibition (Staphylococcus aureus) [%],Inhibition (Escherichia coli) [%]
CCc1nnc2c(SCC(=O)Nc3ccc(C(C)=O)cc3)nc3ccccc3n12,4.71,4.62
CCOc1ccc(NC(=O)Cn2nc3c(N4CCCC(C)C4)nccn3c2=O)cc1 (centres undefined),4.96,-4.53
Cc1nnc2ccc(S(=O)(=O)N(Cc3cccc(F)c3)c3cccc(F)c3)cn12,-4.62,-13.2
COc1ccccc1N1CCN(C(=O)CSc2nnc3c(=O)n(-c4ccccc4)ccn23)CC1,3.83,-6.8
CCOc1ccc(-n2ccn3c(SCC(=O)Nc4cccc(CC)c4)nnc3c2=O)cc1,-2.86,-8.29
CCCCn1c(=O)c2sccc2n2c(=O)n(CC(=O)c3ccc(OC)c(OC)c3)nc12,13.6,0.21
Cc1cccc(NC(=O)Cn2nc3ccc(-c4ccc(C)c(C)c4)nn3c2=O)c1,-13.22,-14.87
O=S(=O)(c1ccc2nncn2c1)N(Cc1ccccc1)c1ccc(F)c(F)c1,-0.12,-6.68
COc1ccccc1NC(=O)Cn1nc2n(CCCOC(C)C)c(=O)c3ccccc3n2c1=O,11.96,2.24
CC(C)Cc1ccc(S(=O)(=O)Nc2ccc3nncn3n2)cc1,13.61,2.12
Cc1ccc(Oc2nccn3c(=O)n(CC(=O)Nc4cccc(Br)c4)nc23)cc1,4.81,-7.18
Cc1ccc(Cl)cc1NC(=O)CSc1nnc2ccc(C(=O)Nc3cccc(F)c3)cn12,14.11,0.94
CCc1ccccc1Sc1nccn2c(=O)n(CC(=O)Nc3ccc(C)cc3C)nc12,10.48,-10.9
Cc1ccc(-c2cc3c4nn(CC(=O)Nc5ccc(Cl)cc5)c(=O)n4ccn3n2)cc1C,-15.51,-16.09
Cc1ccc(NC(=O)Cn2nc3c(SCc4ccc(Cl)cc4)nccn3c2=O)cc1F,5.52,0.08
COc1ccc(CN(c2cc(C)cc(C)c2)S(=O)(=O)c2cccn3c(C)nnc23)cc1,-21.45,-2.42
